Inhibition data for 40 molecules are collected here from ChEMBL document CHEMBL1157539, “Thousands of chemical starting points for antimalarial lead identification” (Nature, 2010).

The assay concerns HepG2. Nature of the assay: GSK_TCMDC: Percent inhibition of human HepG2 cell line. Test compounds present at 10uM. Format: functional.
In general, Inhibition refers to the change of the read-out against control, counted positive when it falls. Low readings indicate a weak effect, high ones a strong effect. `CCNc1cc(C(=O)N[C@@H](Cc2ccccc2)[C@H](O)CNC2(C)CCCCC2)cc(N2CCCCS2(=O)=O)c1.Cl` came in with an Inhibition of 13%. `CCC1(CC)N=C(N)N=C(N)C1c1ccc(Cl)c(Cl)c1.Cl` (stereo not given) had an Inhibition of 0%. `N#Cc1ccc(CN2CCC(Oc3ccc(NC(=O)c4ccsc4)cc3Cl)C2)cc1.O=C(O)C(F)(F)F` (stereo not given) displayed an Inhibition of 29%. Molecule `Cc1ccc(NC(=O)c2ccc3ncccc3c2)cc1OC1CCN(Cc2ccsc2)C1.O=C(O)C(F)(F)F` (stereo not given) displayed an Inhibition of 5%.

Regarding `Cc1cc2cc(NC(=O)Nc3ccnc4ccccc34)ccc2n1C.Cl`, the Inhibition is listed as 17%.

On to `COc1cc2c(cc1S(=O)(=O)c1ccc(NC(=O)Nc3ccc(F)cc3)cc1)CCN(C)CC2.Cl`, for which the Inhibition was found to be 0%. For the molecule `Cc1nc2nc(N)nc(N)c2c(C)c1Cc1ccc(C(N)=O)cc1.Cl`, the Inhibition is 55%. `COc1ccc(CCNCCCCCCNCCc2ccccc2Cl)cc1OC.Cl` returned an Inhibition of 13%. Then `Oc1ccc(CCNc2nc(N/N=C/c3ccc(Cl)cc3)nc(N3CCNCC3)n2)cc1`, with 14%; and `COc1ccc2nccc(N3CCC(NCCNCc4cc5c(cn4)OCCO5)C3)c2n1.Cl` (stereo not given), with 8%; and `CCN(CC)CCOc1ccc(Nc2ncc3cc(-c4c(Cl)cccc4Cl)c(=O)n(C)c3n2)cc1` [PD-0166285], with 72%. Turning to `NCC1CCCN1Cc1ccc(-c2ccc(-c3nc4cc(C(F)(F)F)ccc4[nH]3)cc2)cc1.O=C(O)C(F)(F)F` (stereo not given), the Inhibition worked out at 35%. `Cc1ccc(O)cc1Nc1c(C(N)=O)cnc2ccc(-c3cncs3)cc12` yielded an Inhibition of 21%.

In the case of `Cc1noc(=O)c2ccc(NC(=O)C(O)(CSc3ccccc3)CC(C)C)cc12` (stereo not given), the Inhibition stood at 0%. With `CCNc1cc(C)nc(Nc2ccc(NC(=O)c3ccccc3)cc2)n1`, the Inhibition is listed as 41%.

For `CON(C)C(=O)[C@@H](CCCCNC(=O)OCc1ccccc1)NC(=O)OC(C)(C)C`, the Inhibition came to 5%.

For the molecule `COc1cc(F)c2nccc([C@@H](O)CN3CCC(NCc4cc5c(cc4F)OCCO5)CC3)c2c1`, the Inhibition is 23%. Molecule `CC(C)CCNC(=O)C1Cc2c([nH]c3cc(Cl)ccc23)C2(CCN(CCc3ccccc3)CC2)N1` (stereo not given) yielded an Inhibition of 17%. Turning to `COc1cccc(-c2nn(C)c3sc(C(=O)Nc4cccnc4)cc23)c1`, the Inhibition is given as 1%. Molecule `CCNc1cc(C(=O)N[C@@H](Cc2ccccc2)[C@H](O)CNC(C)(C)CCCC(C)C)cc(N2CCCCS2(=O)=O)c1.O=CO` showed an Inhibition of 5%.

Molecule `Cc1cc(N[C@@H](Cc2ccccc2)C(=O)NCCc2ccccc2)nc(NCCc2ccccc2)n1.O=C(O)C(F)(F)F` had an Inhibition of 0%. Molecule `Cl.O=C(Nc1ccc(Cl)c(Cl)c1)Nc1ccc2nccc(N3CCNCC3)c2c1` registered an Inhibition of 18%. Then `COc1ccc(Nc2nccc(N3CCC(NC(=O)c4cc5ccccc5s4)C3)n2)cc1` (stereo not given), with 1%. `COc1cc(-c2nc(-c3ccncc3)c(-c3ccc4c(c3)CCC4=NO)[nH]2)ccc1OCCN1CCCCC1.Cl` gave an Inhibition of 75%. Under `COc1c(C2CCN(CCCCNC(=O)C=Cc3cc4cc(Cl)ccc4o3)CC2)ccc2c1CCCC2` stands 33%; under `COc1cc(Nc2nccc(N3CCC(NC(=O)C4COc5ccccc5O4)C3)n2)cc(OC)c1OC` (stereo not given), 5%; under `O=C(NCc1ccccc1)Nc1cccc(-c2cccc(-c3nc4cc(C(F)(F)F)ccc4[nH]3)c2)c1`, 56%. With `CN1C(=C2SC(=Nc3ccc4ncccc4c3)N(Cc3ccccc3)C2=O)Sc2ccc(Cl)cc21`, the Inhibition came out at 4%. In turn, `Cc1ccccc1C1CCN(C2CCC(NC(=O)/C=C/c3cc(F)ccc3F)CC2)CC1` (stereo not given) gave an Inhibition of 47%. On to `O=C(CNC(=O)c1ccc(O)cc1)Nc1ccc(-c2cccc(-c3nc4cc(C(F)(F)F)ccc4[nH]3)c2)cc1`, for which the Inhibition was found to be 26%. Consider `CNC(=O)COC(=O)c1c2c(nc3ccccc13)C(=Cc1ccc3c(c1)OCO3)CCC2`, for which the Inhibition was 7%.

`O=C(Nc1ccc(OC2CCN(Cc3ccsc3)CC2)c(Cl)c1)c1cccs1.O=C(O)C(F)(F)F` came in with an Inhibition of 16%. The molecule `O=C(O)C(F)(F)F.c1ccc2[nH]c(-c3ccc(-c4ccc(CNCC5CCCO5)cc4)s3)nc2c1` (stereo not given) came in with an Inhibition of 27%. Regarding `CCCCCCCC1CC(CC(=O)Nc2ccnc3ccc(OC)cc23)CN1C(=O)OC(C)(C)C` (stereo not given), the Inhibition amounted to 1%. `Cc1cccnc1Nc1nc(-c2ccccn2)cs1` returned an Inhibition of 60%.

On to `CN1CCN(c2ccnc3ccc(NC(=O)Cc4ccc(Br)c5ccccc45)cc23)CC1`, for which the Inhibition was 8%. In turn, `Cc1ccc(NC(=O)C2CCC2)cc1-c1ccc(C(=O)NCC2CC2)cc1` registered an Inhibition of 13%.

Turning to `Cc1cc2nc(-c3ccc(C(=O)NCc4ccc(C(C)(C)C)cc4)cc3)[nH]c2cc1C`, the Inhibition is 3%.

With `COc1ccc(NC(=O)/C=C/c2ccc(-c3ccccc3)cc2)cc1N1CCN(C)CC1.O=C(O)C(=O)O`, the Inhibition is reported as 21%. On to `O=c1c2ccccc2[nH]c2nc3ccccc3c(Nc3ccccc3)c12`, for which the Inhibition is reported as 8%.
